Where “and” joins values, the source holds several entries; their conditions need not be identical. Equal values may be shown once. Out of some 5,500 compounds screened, about 2,000 (36%) were called active. Roughly 18% stayed inconclusive and do not appear here. No stated cut-off is given here; in the data, active means normalized growth mostly below about 0.91 (no sharp cut-off); inconclusive means no clear call, values can overlap the other calls; inactive means mostly above about 0.92. Some of the results follow.
Assay: chemical genetic growth profiling, strain panel (AID 1159580);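 further: tested at 20 µM; growth read once vehicle control cultures reached saturation at 30 °C; 1 = growth at the plate median or of vehicle wells; lower values mean less growth of the strain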
Conditions: S. cerevisiae deletion strains, growth OD

Measured: normalized growth

COc1ccc(Cl)cc1C(=O)NCCc1ccc(S(=O)(=O)NC(=O)NC2CCCCC2)cc1
inactive: locus YAL013W, strain DEP1, active compounds read low 0.982 | locus YAL021C, strain ccr4, active compounds read low 1.01 | locus YAL026C, strain drs2, active compounds read low 1 | locus YAL030W, strain snc1, active compounds read low 1 | locus YAL040C, strain CLN3, active compounds read low 0.984 | locus YBL061C, strain skt5, active compounds read low 1 | locus YBR009C, strain hhf1, active compounds read low 0.993 | locus YBR021W, strain FUR4, active compounds read low 1.03 | locus YBR023C, strain chs3, active compounds read low 1 | locus YBR171W, strain sec66, active compounds read low 1.01 | locus YBR229C, strain ROT2, active compounds read low 0.956 | locus YBR231C, strain swc5, active compounds read low 0.997 | locus YBR279W, strain paf1, active compounds read low 1.01 | locus YCL011C, strain gbp2, active compounds read low 1.01 | locus YCL016C, strain dcc1, active compounds read low 0.992 | locus YCL029C, strain bik1, active compounds read low 0.99 | locus YCL061C, strain MRC1 (second series), active compounds read low 1 | locus YCL061C, strain MRC1, active compounds read low 1 | locus YCL069W, strain vba3, active compounds read low 1 | locus YCR088W, strain abp1, active compounds read low 1.01 | locus YDL005C, strain med2, active compounds read low 1.01 | locus YDL035C, strain GPR1, active compounds read low 0.973 | locus YDL040C, strain nat1, active compounds read low 1 | locus YDL074C, strain BRE1, active compounds read low 0.909 | locus YDL101C, strain DUN1, active compounds read low 0.978 | locus YDL134C, strain PPH21, active compounds read low 0.976 | locus YDL185W, strain tfp1, active compounds read low 0.959 | locus YDL192W, strain arf1, active compounds read low 0.997 | locus YDR001C, strain nth1, active compounds read low 1 | locus YDR069C, strain doa4, active compounds read low 1.01 | locus YDR101C, strain arx1, active compounds read low 1.01 | locus YDR137W, strain rgp1, active compounds read low 0.973 | locus YDR150W, strain NUM1, active compounds read low 0.971 | locus YDR159W, strain sac3, active compounds read low 1.01 | locus YDR162C, strain NBP2, active compounds read low 0.903 | locus YDR195W, strain ref2 0.927 | locus YDR297W, strain sur2, active compounds read low 1 | locus YDR318W, strain mcm21, active compounds read low 1.02 | locus YDR334W, strain swr1, active compounds read low 0.993 | locus YDR335W, strain msn5, active compounds read low 1.01 | locus YDR363W, strain ESC2, active compounds read low 0.968 | locus YDR388W, active compounds read low 0.995 | locus YDR392W, strain spt3, active compounds read low 0.918 | locus YDR502C, strain sam2, active compounds read low 0.989 | locus YEL003W, strain gim4, active compounds read low 0.997 | locus YEL037C, strain rad23, active compounds read low 1 | locus YEL061C, strain CIN8 (second series), active compounds read low 0.996 | locus YEL061C, strain CIN8, active compounds read low 0.984 | locus YER002W, strain NOP16, active compounds read low 1.02 | locus YER015W, strain faa2, active compounds read low 1 | locus YER016W, strain bim1, active compounds read low 1 | locus YER110C, active compounds read low 0.999 | locus YER111C, strain swi4, active compounds read low 1 | locus YER155C, strain BEM2 (second series), active compounds read low 0.996 | locus YER155C, strain BEM2, active compounds read low 0.994 | locus YER167W, strain BCK2, active compounds read low 1.01 | locus YFR010W, strain ubp6, active compounds read low 1.01 | locus YGL078C, strain dbp3, active compounds read low 0.979 | locus YGL086W, strain mad1, active compounds read low 1.02 | locus YGL167C, strain pmr1, active compounds read low 1 | locus YGL173C, strain kem1, active compounds read low 1 | locus YGL227W, strain vid30, active compounds read low 0.998 | locus YGL240W, strain doc1, active compounds read low 0.994 | locus YGL248W, strain PDE1, active compounds read low 0.973 | locus YGL253W, strain hxk2, active compounds read low 1 | locus YGR078C, strain PAC10, active compounds read low 0.958 | locus YGR135W, strain pre9, active compounds read low 0.979 | locus YGR229C, strain SMI1, active compounds read low 0.954 and 0.937 | locus YGR252W, strain gcn5, active compounds read low 1.12 | locus YHR013C, strain ard1, active compounds read low 0.969 | locus YHR027C, strain rpn1, active compounds read low 1.01 | locus YHR030C, strain SLT2, active compounds read low 1 and 0.996 | locus YHR079C, strain IRE1 (second series), active compounds read low 1.01 | locus YHR079C, strain IRE1, active compounds read low 0.993 | locus YHR094C, strain hxt1, active compounds read low 0.996 | locus YHR129C, strain ARP1, active compounds read low 0.993 | locus YHR142W, strain chs7, active compounds read low 1.01 | locus YHR200W, strain rpn10, active compounds read low 1.01 | locus YIL066C, strain RNR3, active compounds read low 0.962 | locus YIL073C, strain SPO22, active compounds read low 1.06 | locus YIL125W, strain kgd1, active compounds read low 0.998 | locus YIR030C, strain dcg1, active compounds read low 1.01 | locus YJL092W, strain hpr5, active compounds read low 1 | locus YJL095W, strain BCK1 (second series), active compounds read low 0.997 | locus YJL095W, strain BCK1, active compounds read low 0.963 and 0.978 | locus YJL115W, strain asf1, active compounds read low 1 | locus YJL129C, strain trk1, active compounds read low 0.994 | locus YJL134W, strain LCB3, active compounds read low 0.993 | locus YJL154C, strain vps35, active compounds read low 0.996 | locus YJL164C, strain tpk1, active compounds read low 0.995 | locus YJL166W, strain qcr8, active compounds read low 1.01 | locus YJL168C, strain set2, active compounds read low 0.998 | locus YJL187C, strain SWE1 (second series), active compounds read low 0.943 | locus YJL187C, strain SWE1, active compounds read low 1.01 | locus YJR043C, strain POL32, active compounds read low 1.03 | locus YJR066W, strain TOR1, active compounds read low 0.934
